From paper PMC7819943, “Rice protein-binding microarrays: a tool to detect cis-acting elements near promoter regions in rice”
In all, about 68,000 sequences were measured (“fluorescence intensity (a.u.)”: median about 9,100, highest 2% from about 16,000 on). The list comes from a sample in which the highest values are over-represented; it also holds similar and randomly drawn sequences.

biological target: OsWRKY34 (Oryza sativa, UniProt Q0JBA9 1-250); experiment: protein-binding microarray (RPBM); PBS, 2% BSA, 51.3 ng/ul salmon testes DNA, 50 uM zinc acetate, 200 nM TF, 25 C, 1 h; high values mean tight binding; details: protein: recombinant; tags: N-terminal polyhistidine and DsRed monomer fusion (pET32a); label: CyDye5-dUTP incorporated in the synthesized complementary strand; 3' TTTTT single-stranded linker to array surface; dsDNA, one strand shown
How it was run: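 The binding signal is fluorescence intensity per feature, in arbitrary units, read on an Axon 4000B scanner. Polyhistidine- and DsRed-tagged transcription factors (N-terminal fusions) from E. coli BL21-CodonPlus were purified on Ni–NTA and applied at 200 nM for 1 h at 25 °C to a double-stranded, BSA-blocked custom Agilent array in buffer with 50 µM zinc acetate.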

Chain of OsWRKY34 (Q0JBA9 entry or part of it): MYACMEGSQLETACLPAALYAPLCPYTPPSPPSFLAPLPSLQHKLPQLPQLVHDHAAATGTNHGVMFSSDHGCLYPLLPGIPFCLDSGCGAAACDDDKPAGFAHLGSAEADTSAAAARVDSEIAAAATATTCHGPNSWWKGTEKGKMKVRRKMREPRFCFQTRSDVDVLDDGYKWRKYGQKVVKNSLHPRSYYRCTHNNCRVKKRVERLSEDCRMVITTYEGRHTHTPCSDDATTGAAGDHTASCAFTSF

**Q.** Which binding signal does the source give for “ACCTTCACTATTTTTTTTGATTTTTTTCTTTTTTTTTTAACGGAGTCACCTAGTGCAG” here?
**A.** Its binding signal is 12200 fluorescence intensity (a.u.).

**Q.** “TTGCAGTATCCCGGTTGCCCACCTTTCATGGTCCATCACCCGGAGTCACCTAGTGCAG” was tested. Which binding signal did it give?
**A.** The binding signal was 8490 fluorescence intensity (a.u.).

**Q.** How did the binding signal turn out when “AGAAGGGAAGGGGAGGGGAGGGCGGGACGCCGGCCGGAGCCGGAGTCACCTAGTGCAG” was run?
**A.** Its binding signal is 10200 fluorescence intensity (a.u.).

**Q.** With “CAAATGGCCCACCTGTCCTAGCTTGGCCCGGCCCGGGCACCGGAGTCACCTAGTGCAG” as the sequence, how does the binding signal read?
**A.** The binding signal was 8680 fluorescence intensity (a.u.).

**Q.** “AACCACCCCGCGTTTCCAGTCTCCACCACATCAACTCCCCCGGAGTCACCTAGTGCAG” was tested. Which binding signal did it give?
**A.** The binding signal was 10200 fluorescence intensity (a.u.).

**Q.** How did the binding signal turn out when “TTGGTGGTTGGTGGGGAGCGTGGAGATGGCGGGGCTGTCCCGGAGTCACCTAGTGCAG” was run?
**A.** Its binding signal is 22200 fluorescence intensity (a.u.).

**Q.** Which binding signal does the source give for “GATCATCTGGTGGTGTGTTCTACGGGTTGCAGCTTCTTTCCGGAGTCACCTAGTGCAG” here?
**A.** The binding signal was 10600 fluorescence intensity (a.u.).

**Q.** “GGTCTTGCTAGTTGGCCATGTGAGAGTGAGACCGGGTCTCCGGAGTCACCTAGTGCAG” was tested. Which binding signal did it give?
**A.** The binding signal was 50700 fluorescence intensity (a.u.).

**Q.** For “ATTTTTTTTAAAAGTAGTTCTTCTGTTTCATATTATAATACGGAGTCACCTAGTGCAG”, which binding signal is on record?
**A.** Its binding signal is 9230 fluorescence intensity (a.u.).

**Q.** Which binding signal does the source give for “ACTTTATCTTTGCCGCCGGCCGCCACAACTGCTTCTACGGCGGAGTCACCTAGTGCAG” here?
**A.** The binding signal was 9180 fluorescence intensity (a.u.).

**Q.** How did the binding signal turn out when “ACTTTCTTTTTTTCTTTTTAACCTTGACCTTTACTGGCATCGGAGTCACCTAGTGCAG” was run?
**A.** Its binding signal is 8690 fluorescence intensity (a.u.).

**Q.** For “TTTAACACATGTTTGACCGTTCGTCTTATTCAAAAACTTTCGGAGTCACCTAGTGCAG”, which binding signal is on record?
**A.** The binding signal was 10900 fluorescence intensity (a.u.).

**Q.** With “TTCACCCACGTTTCTGCCCAACCCTCTCACCCTAGCTTAGCGGAGTCACCTAGTGCAG” as the sequence, how does the binding signal read?
**A.** The binding signal was 10800 fluorescence intensity (a.u.).

**Q.** Which binding signal does the source give for “ATGAGGGGTCGGGGTTGGGCGGCGTGGGCACGGGCTCGAGCGGAGTCACCTAGTGCAG” here?
**A.** Its binding signal is 13000 fluorescence intensity (a.u.).

**Q.** “AAAGGTGGTGGTAGGGGATAGATCCGGGGCGGGCGGCATGCGGAGTCACCTAGTGCAG” was tested. Which binding signal did it give?
**A.** Its binding signal is 23400 fluorescence intensity (a.u.).

**Q.** For “CTGCACTGTTTGCCTCAGTTGGGTTGGTTTGGTTTGGTTGCGGAGTCACCTAGTGCAG”, which binding signal is on record?
**A.** The binding signal was 48200 fluorescence intensity (a.u.).

**Q.** “TACGCTGTGATCCCCGTCTTCAATTTCTCGTTCGCTCTCACGGAGTCACCTAGTGCAG” was tested. Which binding signal did it give?
**A.** The binding signal was 12800 fluorescence intensity (a.u.).

**Q.** “GTGCGGTTTTTCTCCTGGTTCTTTTGTGTACTTTATACCACGGAGTCACCTAGTGCAG” was tested. Which binding signal did it give?
**A.** The binding signal was 18200 fluorescence intensity (a.u.).

**Q.** Which binding signal does the source give for “GCCCGTTGCTCATCTCTCTCATCGTTTATCGCATTAAAATCGGAGTCACCTAGTGCAG” here?
**A.** Its binding signal is 17900 fluorescence intensity (a.u.).

**Q.** How did the binding signal turn out when “TCGGTTGGTTGGGAATTTCCATGACTATTTTCACCTATAACGGAGTCACCTAGTGCAG” was run?
**A.** Its binding signal is 8650 fluorescence intensity (a.u.).

**Q.** For “AGTTTGTCATGGTCTAAAATATTACCCAGGTGTTCTTTGACGGAGTCACCTAGTGCAG”, which binding signal is on record?
**A.** Its binding signal is 8760 fluorescence intensity (a.u.).

**Q.** Which binding signal does the source give for “AGCCATCTATCACCATGGCTGAAGCCATGTTATATATATCCGGAGTCACCTAGTGCAG” here?
**A.** Its binding signal is 8560 fluorescence intensity (a.u.).

**Q.** For “TGCACTGGGCTCCCATCTGAATGTCCTTATGCCAACCTCCCGGAGTCACCTAGTGCAG”, which binding signal is on record?
**A.** Its binding signal is 8520 fluorescence intensity (a.u.).

**Q.** Which binding signal does the source give for “CCCGGCCCATCTCTCTGGCTCGCACTCCGCCTCCGCCACCCGGAGTCACCTAGTGCAG” here?
**A.** The binding signal was 10500 fluorescence intensity (a.u.).

**Q.** “ACGGCATTTTTCGCCCCTTTTGTCACTGAAACACTTCACCCGGAGTCACCTAGTGCAG” was tested. Which binding signal did it give?
**A.** Its binding signal is 8860 fluorescence intensity (a.u.).

**Q.** How did the binding signal turn out when “AGATGAGAGGTTTGGTTGGTTGGATGGTGGGGAGCGCCCGCGGAGTCACCTAGTGCAG” was run?
**A.** The binding signal was 10400 fluorescence intensity (a.u.).

**Q.** With “TCCACGTTCACTTATCAGCCCCAACGTCTTAGCTTCCGATCGGAGTCACCTAGTGCAG” as the sequence, how does the binding signal read?
**A.** Its binding signal is 9260 fluorescence intensity (a.u.).

**Q.** “TGGGTTGGGATTTGTGCTTGTTTTTTTTTTTTGTGCGTGTCGGAGTCACCTAGTGCAG” was tested. Which binding signal did it give?
**A.** Its binding signal is 16600 fluorescence intensity (a.u.).

**Q.** How did the binding signal turn out when “TGTATGATGCCTTTAACTTTTTAACCAACGTTTAATGTTTCGGAGTCACCTAGTGCAG” was run?
**A.** The binding signal was 9010 fluorescence intensity (a.u.).

**Q.** For “TTCATTCATATGGTGTAACTTTTTGTCGCTGTAGGATCGCCGGAGTCACCTAGTGCAG”, which binding signal is on record?
**A.** The binding signal was 8130 fluorescence intensity (a.u.).

**Q.** Which binding signal does the source give for “CTTGCTGCCTGGATTTCTCCCTGTTTGCTCCCTGACGGAGCGGAGTCACCTAGTGCAG” here?
**A.** Its binding signal is 9470 fluorescence intensity (a.u.).

**Q.** How did the binding signal turn out when “TCCGTGACTATGCTTCTTCTTTTCTTTAATTTTCACCAGACGGAGTCACCTAGTGCAG” was run?
**A.** The binding signal was 8750 fluorescence intensity (a.u.).

**Q.** For “AATCAGATGGAGAGTTGGTTATATGGGTGTTTGGAGAGTTCGGAGTCACCTAGTGCAG”, which binding signal is on record?
**A.** Its binding signal is 8410 fluorescence intensity (a.u.).

**Q.** “ATCTCCAAAATCAGTTTAACATCGCCTAATCCACGTCGGTCGGAGTCACCTAGTGCAG” was tested. Which binding signal did it give?
**A.** Its binding signal is 8820 fluorescence intensity (a.u.).

**Q.** How did the binding signal turn out when “TTTGCGTCGCCTTTCATTTTGGATGTTTCAATTTGAATACCGGAGTCACCTAGTGCAG” was run?
**A.** Its binding signal is 10400 fluorescence intensity (a.u.).

**Q.** For “CGTTTGTTGGGTGCGGCGGGCGGGGAGGAGCTCGTGAATGCGGAGTCACCTAGTGCAG”, which binding signal is on record?
**A.** The binding signal was 19600 fluorescence intensity (a.u.).

**Q.** “GCGCGGCGTTGTTGGGTGTGTTCGTGAATCGGGCGGGATGCGGAGTCACCTAGTGCAG” was tested. Which binding signal did it give?
**A.** Its binding signal is 10500 fluorescence intensity (a.u.).

**Q.** With “GGAGGAGGGGCGGCGGAGCGGGTGGTGGGGAGGCGACATGCGGAGTCACCTAGTGCAG” as the sequence, how does the binding signal read?
**A.** The binding signal was 17900 fluorescence intensity (a.u.).

**Q.** With “GTTGCGGGGTGGGTGGTGGCGTTGCGGGAGGAGGAGGGAGCGGAGTCACCTAGTGCAG” as the sequence, how does the binding signal read?
**A.** The binding signal was 23100 fluorescence intensity (a.u.).

**Q.** How did the binding signal turn out when “GAGCGCGCGCGTTGGGCGGGAGGGGTTTGGTTGGTGAGCGCGGAGTCACCTAGTGCAG” was run?
**A.** The binding signal was 11800 fluorescence intensity (a.u.).

**Q.** How did the binding signal turn out when “GTTTTGTTGGGTCGGCGGCGGCGGGTGAGAGTGGAGAATGCGGAGTCACCTAGTGCAG” was run?
**A.** The binding signal was 12900 fluorescence intensity (a.u.).

**Q.** For “GGACGGCGGCGAGCGGCGAGGAGGAGGCGGGGAGGTGGGACGGAGTCACCTAGTGCAG”, which binding signal is on record?
**A.** Its binding signal is 9580 fluorescence intensity (a.u.).

**Q.** How did the binding signal turn out when “GGCGAAGTGGTGGGTGCGTTGGGGCGAGGCGGAGCGGTGGCGGAGTCACCTAGTGCAG” was run?
**A.** Its binding signal is 8050 fluorescence intensity (a.u.).

**Q.** “GTGGGGTGGGTGAGCGGGATGCGGGGCTTAGGCGGGGAAGCGGAGTCACCTAGTGCAG” was tested. Which binding signal did it give?
**A.** Its binding signal is 16500 fluorescence intensity (a.u.).
